Compounds without any hit were thinned out: in the full panel of roughly 83,000, 20% have a hit.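 Note: values are percent growth. 100 is the growth of untreated cells, values between 100 and 0 indicate rising inhibition; between -100 and 0 indicates cell death.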 A number with no mark means an inactive call. Active and inactive are the calls of the source. How the source made its calls: active means growth percent below 10; inactive means the rest.
How the values were obtained:
Test in all cases: NCI-60 one-dose screen, 48 h (100 = growth as untreated, 0 = no growth, -100 = all killed)
Details in all cases: 10 µM unless noted
SK-MEL-2 melanoma = tested on: SK-MEL-2 melanoma
EKVX NSCLC = tested on: EKVX NSCLC
SN12C renal = tested on: SN12C renal
UO-31 renal = tested on: UO-31 renal
TK-10 renal = tested on: TK-10 renal
ACHN renal = tested on: ACHN renal
CAKI-1 renal = tested on: CAKI-1 renal
A498 renal = tested on: A498 renal
CCRF-CEM leukemia = tested on: CCRF-CEM leukemia
MOLT-4 leukemia = tested on: MOLT-4 leukemia

Structure (SMILES)	growth (SK-MEL-2 melanoma)	growth (EKVX NSCLC)	growth (SN12C renal)	growth (UO-31 renal)	growth (TK-10 renal)	growth (ACHN renal)	growth (CAKI-1 renal)	growth (A498 renal)	growth (CCRF-CEM leukemia)	growth (MOLT-4 leukemia)
Cn1c2ccccc2c2c3c(c4c5cc(Br)ccc5n(C)c4c21)C(=O)N(O)C3=O	56.3%	88.5%	-53.2% (active)	2.59% (active)	90.3%	-23% (active)	-22.4% (active)	103%	-22.2% (active)	-21.4% (active)
C#Cc1cccc(NC(=O)C2CCCCN2C(=O)CCl)c1 (stereo not given)	-51.7% [8.25 µM] (active)	19.6% [8.25 µM]	-92.3% [8.25 µM] (active)	-97.3% [8.25 µM] (active)	9.36% [8.25 µM] (active)	-97.3% [8.25 µM] (active)	-95.5% [8.25 µM] (active)	58.5% [8.25 µM]	-11.9% [8.25 µM] (active)	-13.7% [8.25 µM] (active)
COc1ccc(/C=N/NC(=O)Cn2c(-c3ccc(S(C)(=O)=O)cc3)nc3ccccc32)cc1	107%	97%	99.9%	75.9%	109%	105%	93%	95%	106%	141%
C=C(c1ccc(C(=O)O)c(F)c1)c1cc2c(cc1C)C(C)(C)CCC2(C)C	89.4%	75.6%	85.4%	92.6%	102%	79%	81.4%	95.8%	86.8%	82.4%
CCOC(=O)c1nnn(Cc2cc(=O)oc3ccc(O)cc23)c1C	111%	105%	96.2%	91.8%	101%	105%	96.7%	101%	82.9%	100%
CCN(CC)CCCC(Cc1ccccc1)Nc1c2ccc(Cl)cc2nc2ccc(OC)cc12 (stereo not given)	7.91% (active)	26.6%	73.6%	-39.6% (active)	-2.6% (active)	-39.2% (active)	32.6%	46.8%	-0.463% (active)	4.64% (active)
Nc1nc(C(=O)N/N=C/c2ccc(F)cc2)nn1-c1ccc(S(N)(=O)=O)cc1	104%	101%	93.8%	81.4%	99.4%	99.2%	90.4%	100%	112%	111%
C=CC(CC(c1ccccc1)(c1ccccc1)c1ccccc1)N(CC)CC (stereo not given)	93.7%	75.7%	71.4%	43.2%	73.6%	85.8%	65.6%	66.3%	53.5%	56.2%
C=C1C(=O)O[C@H]2[C@H]1CC/C(CNC(=O)Cc1c[nH]c3ccccc13)=C\CC[C@@]1(C)O[C@@H]21	33.5%	79.3%	13.9%	34.9%	-35.9% (active)	3.84% (active)	14.7%	41.2%	-35.9% (active)	-4.65% (active)
Fc1cccc(-c2nc(-c3c[nH]c4ncccc34)cs2)c1	117% [100 µM]	28.6% [100 µM]	62.7% [100 µM]	61.1% [100 µM]	18% [100 µM]	22% [100 µM]	-11.1% [100 µM] (active)	76.6% [100 µM]	72% [100 µM]	71.8% [100 µM]
COc1ccc(/C=C2\c3cc(OC)c(OC)c(OC)c3CC[C@@H]2O)cc1F	41.6%	44.1%	53.2%	47.7%	57.9%	43%	48.4%	8.33% (active)	12.8%	21.5%
c1cc(OCCN2CCCC2)ccc1CNc1ccc2nc(CCC3CCCCC3)[nH]c2c1	35.6%	80.9%	71.3%	9.54% (active)	95.1%	60.4%	4.69% (active)	34.2%	12.7%	9.92% (active)
Cc1ccc(OCCOCCOCCOCCOCCOc2ccc(C)n(O)c2=S)c(=S)n1O	15.7%	13.1%	8.41% (active)	-26.1% (active)	30.2%	8.16% (active)	7.97% (active)	20.4%	1.49% (active)	2.29% (active)
CN(C)CCCC1(c2ccc(F)cc2)OCc2cc(-c3csc4ccccc34)ccc21 (stereo not given)	62.6%	55.3%	39.7%	2.29% (active)	62.1%	0.407% (active)	4.7% (active)	90.2%	-14.3% (active)	-15.6% (active)
CC1=C(Cl)C(=O)c2cc(C)ccc2C1=O	99.9%	94.2%	93.7%	73.3%	108%	96.9%	86.7%	97.2%	102%	98.1%
CN(C)Cc1ccc(NC(=O)c2cncc(C#Cc3cnc(N)c4ncccc34)c2)cc1C(F)(F)F	40.5%	89.4%	69.9%	-82% (active)	110%	-81.8% (active)	83%	60.6%	-6.13% (active)	43.5%
CSc1ccc(N2C(=N)C(=S)N(c3ccc(C)cc3)C2=O)cc1	118%	93.9%	94%	75.5%	109%	88.2%	82.7%	104%	80.6%	89.8%
NS(=O)(=O)c1ccc(C(=O)NN2C(=O)c3ccccc3C2=O)cc1	116%	105%	104%	89.9%	103%	112%	94%	73.3%	107%	107%
CC1(C)N=C(N)N=C(N)N1c1ccc(S(=O)(=O)Nc2nccs2)cc1	106%	102%	95.2%	89.5%	86.1%	108%	94.3%	96.2%	101%	103%
CCCCCCCCn1ccc2cc(NC(=O)CN=[N+]=[N-])ccc21	99.3%	84.9%	107%	70%	111%	104%	93.3%	96.7%	39%	93.3%
Cc1cccc(NC(=O)N/C(N)=N/c2nc3ccccc3s2)c1	33%	49.6%	43.9%	38.6%	59%	38.7%	25%	-3.86% (active)	21.4%	35.7%
CC(=O)c1c(Nc2cccc(F)c2)[nH]c2c(Cl)cc(Cl)c(Cl)c2c1=O	-37.5% (active)	10.8%	-0.0775% (active)	6.24% (active)	12.5%	2.02% (active)	-5.89% (active)	-41.6% (active)	8.65% (active)	4.94% (active)
COc1cc2c(c(OC)c1OC)C(=O)CC(c1cccc(C(=O)Nc3ccccc3Br)c1)O2 (stereo not given)	87.7%	99.1%	80%	70.2%	94.2%	89.7%	84.6%	91%	68.9%	68.6%
COc1cc(-c2ccc(-c3ccc(C(=N)N)cc3)s2)cc(OC)c1OC	83.9%	75.4%	71.4%	79.3%	113%	91.1%	63.4%	89.2%	26.9%	-2.06% (active)
CCOC(=O)c1cnn(CC(C)O)c1NC(=O)NCc1ccccc1C(F)(F)F (stereo not given)	76.6%	98.1%	99%	87.1%	80.9%	98.3%	86.4%	108%	114%	76%
O=C(c1c[nH]c2ccccc12)c1n[nH]c(=S)n1-c1ccc([N+](=O)[O-])cc1	86.4%	94.6%	92.8%	75.2%	117%	96.1%	85.4%	87.9%	85.1%	86%

Reference: PubChem BioAssay (NCI)
